For seven compounds, Potency and outcome results are on record in PubChem BioAssay (Tox21).

Test [1] can be described thus: qHTS assay to test for compound auto fluorescence at 535 nm (green) in HEK293 cells (AID 720680). In general terms: qHTS replaces the single test concentration by a dilution series.
Test [2] can be described thus: qHTS assay to test for compound auto fluorescence at 460 nm (blue) in HEK293 cell free culture (AID 720681). In a few lines: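 Blue fluorescence (Ex 405/Em 460 nm, triamterene-equivalent) was read immediately after pin transfer of compound or DMSO into medium (DMEM, 10% FBS) without cells.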
Test [3] is described as follows: qHTS assay to test for compound auto fluorescence at 535 nm (green) in HEK293 cell free culture (AID 720682). In a few lines:
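Measurement is a direct plate read of green fluorescence (485 nm in, 535 nm out) after compound addition to serum-supplemented DMEM lacking cells, with fluorescein used to express intensities.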

The nature of test [4]: qHTS assay to test for compound auto fluorescence at 590 nm (red) in HEK293 cell free culture (AID 720683). In a few lines:
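Red-channel autofluorescence of compounds in culture medium (DMEM, 10% FBS), no cells, measured at 540/590 nm. Rose Bengal sodium is the reference fluorophore for equivalence.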

Test [5] in a line: qHTS assay to test for compound auto fluorescence at 590 nm (red) in HepG2 cell free culture (AID 720684). In a few lines:
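Cell-free; medium MEM + 10% FBS; compound or DMSO added by pintool; read Ex 540/Em 590 nm; Rose Bengal sodium as red reference fluorophore.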

A short description of test [6]: qHTS assay to test for compound auto fluorescence at 460 nm (blue) in HepG2 cell free culture (AID 720685). In short, it runs like this: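 Cell-free plates of MEM plus 10% FBS received 23 nL compound or DMSO vehicle; blue-channel (405/460 nm) intensity scored against triamterene as reference fluorophore.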
The nature of test [7]: qHTS assay to test for compound auto fluorescence at 535 nm (green) in HepG2 cell free culture (AID 720686).
A short description of test [8]: qHTS assay to test for compound auto fluorescence at 460 nm (blue) in HepG2 cells (AID 720687). In short, it runs like this: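 Blue-channel autofluorescence (Ex/Em 405/460 nm, triamterene-equivalent) was measured after 1 hr compound exposure at 37 C, 5% CO2. Cells were HepG2, plated overnight at 37 C in MEM plus 10% FBS.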
A short description of test [9]: qHTS assay for identifying genotoxic compounds that show differential cytotoxicity against isogenic chicken DT40 cell lines with known DNA damage response pathways - Rev3 mutant cell line (AID 743014). Also: nearly all actives have a fitted effect of over 55% in size. Also: potency is read from the fitted curve at half-maximal effect.
Test [10] is described as follows: qHTS assay for identifying genotoxic compounds that show differential cytotoxicity against isogenic chicken DT40 cell lines with known DNA damage response pathways - Rad54/Ku70 mutant cell line (AID 743015). Also: nearly all actives have a fitted effect of over 60% in size. Also: potency is read from the fitted curve at half-maximal effect.
The nature of test [11]: qHTS assay to identify small molecule antagonists of the androgen receptor (AR) signaling pathway - cell viability counter screen (AID 743033; also: nearly all actives have a fitted effect of over 45% in size; also: potency is read from the fitted curve at half-maximal effect).
For test [12], the target named is Glucocorticoid receptor (Homo sapiens) (UniProt P04150). In words: qHTS assay to identify small molecule agonists of the glucocorticoid receptor (GR) signaling pathway (AID 720691; active = well fitted activation curve with a large enough effect in the signal ratio in the repeat runs, not every such curve was filed as active; the % refers to the signal ratio). The following applies: GR-bla HeLa, beta-lactamase reporter ratio, 18 h; activation: at 62.4 µM (top of the series). In short, it runs like this: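 HeLa GR-bla reporter line; cells pre-incubated 4 h, compound in DMSO 18 h at 37 C; LiveBLAzer B/G FRET substrate 2 h RT; fluorescence intensity read-out.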
Glucocorticoid receptor (Homo sapiens), sequence (P04150 whole entry, looked up): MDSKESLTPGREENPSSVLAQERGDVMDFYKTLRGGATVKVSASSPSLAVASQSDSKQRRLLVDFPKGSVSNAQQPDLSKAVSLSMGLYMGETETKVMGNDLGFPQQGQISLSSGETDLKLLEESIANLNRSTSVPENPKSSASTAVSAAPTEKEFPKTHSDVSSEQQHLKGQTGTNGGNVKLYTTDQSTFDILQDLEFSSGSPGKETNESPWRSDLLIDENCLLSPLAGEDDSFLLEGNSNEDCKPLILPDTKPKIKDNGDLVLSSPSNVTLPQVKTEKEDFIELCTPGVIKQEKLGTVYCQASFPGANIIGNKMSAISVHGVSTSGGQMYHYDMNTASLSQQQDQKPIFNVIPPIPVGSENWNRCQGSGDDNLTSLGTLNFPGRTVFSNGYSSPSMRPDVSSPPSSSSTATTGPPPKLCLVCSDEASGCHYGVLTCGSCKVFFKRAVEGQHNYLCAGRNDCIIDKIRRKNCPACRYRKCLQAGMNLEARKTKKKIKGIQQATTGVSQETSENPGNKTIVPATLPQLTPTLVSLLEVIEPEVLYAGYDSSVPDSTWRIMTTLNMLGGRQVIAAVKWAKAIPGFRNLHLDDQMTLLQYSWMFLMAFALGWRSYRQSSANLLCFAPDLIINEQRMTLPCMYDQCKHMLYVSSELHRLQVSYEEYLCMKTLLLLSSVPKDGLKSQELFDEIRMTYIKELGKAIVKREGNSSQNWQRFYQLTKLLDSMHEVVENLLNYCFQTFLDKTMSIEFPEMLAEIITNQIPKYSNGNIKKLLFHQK

Test [13] shares this target. In words: qHTS assay to identify small molecule antagonists of the glucocorticoid receptor (GR) signaling pathway (AID 720692; active = well fitted inhibition curve with a large enough effect in the signal ratio in the repeat runs, not every such curve was filed as active; the % refers to the signal ratio; also: potency is read from the fitted curve at half-maximal effect). In short, it runs like this:
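Read-out: beta-lactamase FRET substrate fluorescence, 2 h at room temperature, in HeLa cells stably carrying a GRE-driven bla reporter. Compounds were co-incubated with 5 nM dexamethasone agonist (final) for 18 h at 37 C.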

The nature of test [14]: qHTS assay to identify small molecule antagonists of the glucocorticoid receptor (GR) signaling pathway - cell viability counter screen (AID 720693). Also: nearly all actives have a fitted effect of over 55% in size. Also: potency is read from the fitted curve at half-maximal effect.
Test [15] can be described thus: qHTS assay for identifying genotoxic compounds that show differential cytotoxicity against isogenic chicken DT40 cell lines with known DNA damage response pathways - wild type cell line (AID 743012). Also: nearly all actives have a fitted effect of over 60% in size. Also: potency is read from the fitted curve at half-maximal effect. In short, it runs like this: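 CellTiter-Glo luminescence readout of viability in wild type DT40 cells after 40 h compound exposure at 37 C/5% CO2; 300 cells/well; reagent incubated 30 min at room temperature before reading.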

The nature of test [16]: qHTS assay to identify small molecule antagonists of the androgen receptor (AR) signaling pathway using the MDA cell line - cell viability counter screen (AID 743041; also: nearly all actives have a fitted effect of over 45% in size; also: potency is read from the fitted curve at half-maximal effect). In short, it runs like this:
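Viability read by CellTiter-Fluor fluorescence in the same wells as the antagonist screen, added after 15.5 h of a 16 h, 37C exposure. Human breast carcinoma MDA-kb2 AR-luc cells, compounds co-dosed with agonist R1881.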

Test [17] concerns the target Androgen receptor (Homo sapiens) (UniProt P10275). Description: qHTS assay to identify small molecule antagonists of the androgen receptor (AR) signaling pathway (AID 743035; active = well fitted inhibition curve with a large enough effect in the signal ratio in the repeat runs, not every such curve was filed as active; the % refers to the signal ratio). In short, it runs like this:
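AR-bla HEK293 reporter cells; 4 h settle at 37C/5% CO2; compound + R1881 agonist, 16 h at 37C; LiveBLAzer B/G FRET substrate 2 h RT; fluorescence intensity read. qHTS format.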

The target is the same in test [18]. In words: qHTS assay to identify small molecule agonists of the androgen receptor (AR) signaling pathway (AID 743036; active = well fitted activation curve with a large enough effect in the signal ratio in the repeat runs, with a control signal flat, not every such curve was filed as active; the % refers to the signal ratio). In a few lines: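 Beta-lactamase under UAS control, stably integrated in HEK293 GripTite cells, reports receptor activation. After 16 h compound treatment, cells received FRET substrate for 2 h at room temperature before fluorescence reading.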

For test [19] the target is unchanged. In words: qHTS assay to identify small molecule agonists of the androgen receptor (AR) signaling pathway using the MDA cell line (AID 743040; also: nearly all actives have a fitted effect of over 20% in size). In short, it runs like this: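 Luciferase agonist assay: 16 h compound exposure at 37C without CO2 in MDA-kb2 AR-luc cells, whose MMTV promoter responds to both AR and GR. Luminescence measured after 30 min room-temperature incubation with ONE-Glo.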

The target is the same in test [20]. Description: qHTS assay to identify small molecule antagonists of the androgen receptor (AR) signaling pathway using the MDA cell line (AID 743042; also: nearly all actives have a fitted effect of over 55% in size). In short, it runs like this: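 Antagonist mode: compounds plus R1881 agonist added to MDA-kb2 AR-luc cells, incubated 16 h at 37C. Luciferase reporter luminescence quantified, with multiplexed CellTiter-Fluor readout for cell viability.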

Each structure is given as a SMILES string. Where “and” joins values, the source holds several entries; their conditions need not be identical. Equal values may be shown once. A number with no mark means an inactive call. Records with an inconclusive call do not appear. Calls of active or inactive are those of the source. Unless noted, calls follow the shape of the dose curve; as a rule, active = well fitted curve in the direction sought with a large enough effect in the repeat runs; inconclusive = weak or mixed curves; inactive = no such curve, though single readings can be large; an effect the other way counts as inactive or inconclusive.

Androgen receptor (Homo sapiens), sequence (P10275 whole entry, looked up): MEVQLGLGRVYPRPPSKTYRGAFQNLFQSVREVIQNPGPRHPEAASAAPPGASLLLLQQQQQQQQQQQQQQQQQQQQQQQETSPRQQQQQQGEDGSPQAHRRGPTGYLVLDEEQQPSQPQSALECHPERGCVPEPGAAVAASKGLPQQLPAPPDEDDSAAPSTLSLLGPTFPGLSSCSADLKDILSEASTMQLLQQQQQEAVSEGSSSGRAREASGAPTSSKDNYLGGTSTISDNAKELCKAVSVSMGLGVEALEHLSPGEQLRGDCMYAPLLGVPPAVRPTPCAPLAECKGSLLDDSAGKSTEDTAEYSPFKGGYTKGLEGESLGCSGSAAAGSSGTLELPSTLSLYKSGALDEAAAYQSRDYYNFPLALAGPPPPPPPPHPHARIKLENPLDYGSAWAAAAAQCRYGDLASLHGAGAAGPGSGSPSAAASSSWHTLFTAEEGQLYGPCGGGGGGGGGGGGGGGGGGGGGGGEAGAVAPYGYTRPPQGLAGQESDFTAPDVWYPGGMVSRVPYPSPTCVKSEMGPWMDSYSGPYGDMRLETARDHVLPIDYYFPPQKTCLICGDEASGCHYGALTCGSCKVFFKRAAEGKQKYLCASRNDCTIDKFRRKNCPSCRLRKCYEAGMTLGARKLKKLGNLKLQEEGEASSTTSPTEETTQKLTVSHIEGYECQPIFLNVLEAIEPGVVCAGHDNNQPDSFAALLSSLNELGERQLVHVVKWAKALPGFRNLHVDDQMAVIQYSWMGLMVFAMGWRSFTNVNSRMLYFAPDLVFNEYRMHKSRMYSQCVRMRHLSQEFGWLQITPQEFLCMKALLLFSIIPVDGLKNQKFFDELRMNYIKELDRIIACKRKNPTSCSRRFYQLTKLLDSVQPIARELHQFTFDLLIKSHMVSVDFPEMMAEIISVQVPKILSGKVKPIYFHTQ

As for `CC(C)(C)c1cc(/C=C2\SC(=N)NC2=O)cc(C(C)(C)C)c1O`, the Potency result in test [1], in test [2], in [3], in [4], in test [5] and in [6] was “inactive” throughout. In addition, the Potency result in test [7] and in test [8] was “inactive” throughout. The values for the Potency in test [9], in test [10] and in [11] were 61.1 µM (active), 17.2 µM (active) and 49 µM (active), respectively.
Regarding `CCN(CC)CCSC(=O)C(c1ccccc1)c1ccccc1`, the Potency entry in [1], in [2], in [3], in test [4], in [5] and in test [6] was “inactive” in each case. The Potency result in test [7], in test [12], in test [14], in [9], in [11] and in test [16] was “inactive” each time. The Potency is 19 µM (active) and 10.7 µM (active) in [13]; 26.6 µM (active) in [15].
For the compound `CC1=C(/C=C/C(C)=C/C=C/C(C)=C\C=O)C(C)(C)CCC1`, the Potency result in test [1], in [2], in test [3], in [4], in test [5] and in test [6] was “inactive” throughout. Moreover, the Potency result in test [7], in test [8] and in test [16] was “inactive” in each case. Further, the Potency in test [15] was 14.5 µM (active); in test [9] it was 14.5 µM (active); in [10] it was 13 µM (active); in [11], 29.3 µM (active).
For `C=CCCCCCCC=C`, the Potency entry in [1], in test [2], in test [3], in test [4], in test [5] and in test [6] was “inactive” throughout. The Potency entry in test [7], in test [14], in test [15], in test [10] and in test [16] was “inactive” each time.
As to `NC(=O)C(=O)N/N=C/c1ccc([N+](=O)[O-])o1`, the Potency entry in [1], in test [2], in test [3], in [4], in test [5] and in test [6] was “inactive” in each case. In addition, the Potency result in test [7], in [12], in test [13], in test [14], in test [11] and in [16] was “inactive” each time. Also, the Potency in test [15] was 10.6 µM (active); in test [9], 11.9 µM (active); in test [10], 16.8 µM (active).
On to `C[Si](C)(C)Cl`, for which the Potency entry in test [1], in test [2], in [3], in test [4], in test [5] and in test [6] was “inactive” in each case. Further, the Potency result in test [7], in test [12], in test [13], in test [14], in test [15] and in test [9] was “inactive” throughout. Further, the Potency entry in [10], in test [11], in test [17], in test [19], in [16] and in [20] was “inactive” in each case. For the same compound, in [18], the result was inactive.
Regarding `CCN(CC)CCCN(c1ccccc1)C1Cc2ccccc2C1`, the Potency entry in test [1], in test [2], in test [3], in test [4], in test [5] and in test [6] was “inactive” each time. Moreover, the Potency entry in test [7] is “inactive”. Moreover, the Potency is 23.9 µM (active) in test [14], 0.944 µM (active) in [9], 1.5 µM (active) in [10] and 11.9 µM (active) in test [16].
